According to PubChem BioAssay (NCI):
The panel holds about 79,000 compounds, 15% with a hit somewhere; the sample as a whole holds those more often. Active and inactive are the calls of the source. No stated cut-off is given here; in the data, active means growth inhibition above about 70%; inactive means the rest.

What was measured:
[1] = NCI Yeast Anticancer Drug Screen. Data for the rad50 strain (AID 155);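 further: 0% = growth of vehicle-only cultures of the same strain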; settings: S. cerevisiae rad50 strain growth inhibition; at 50.0 µM; stronger effect = higher value
In short: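 A DNA repair-deficient yeast mutant serves as the test organism; compound-induced growth inhibition is calculated against vehicle-treated cells.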

[2] = NCI Yeast Anticancer Drug Screen. Data for the mec2-1 strain (AID 157); settings: S. cerevisiae mec2-1 strain, at 50.0 µM, stronger effect = higher value
In short: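 Each compound was tested on mec2-1 yeast, a strain altered in DNA damage repair or cell cycle control. Growth inhibition is reported relative to vehicle.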

[3] = NCI Yeast Anticancer Drug Screen. Data for the sgs1 mgt1 strain (AID 161);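 further: 0% = growth of cultures given vehicle only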; settings: S. cerevisiae sgs1 mgt1 strain, at 50.0 µM, stronger effect = higher value
In short: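 Inhibition of yeast growth, normalised to vehicle-treated controls, is reported for a strain bearing genetic alterations in DNA damage repair.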

[4] = NCI Yeast Anticancer Drug Screen. Data for the cln2 rad14 strain (AID 165);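 further: 0% = growth equal to vehicle treated cultures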; settings: S. cerevisiae cln2 rad14 strain, at 50.0 µM, stronger effect = higher value
In short: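 Test compounds were added to cln2 rad14 yeast cultures; inhibition of growth was then determined by comparison with vehicle treatment.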

[5] = NCI Yeast Anticancer Drug Screen. Data for the bub3 strain (AID 167); settings: S. cerevisiae bub3 mutant strain, at 50.0 µM, stronger effect = higher value
In short: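 Inhibition values come from growth of compound-treated mutant yeast normalised to vehicle-treated controls.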

[6] = NCI Yeast Anticancer Drug Screen. Data for the mlh1 rad18 strain (AID 175); settings: S. cerevisiae mlh1 rad18 strain growth inhibition; at 50.0 µM; stronger effect = higher value
In short: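 Inhibition values reflect reduced growth of mutant yeast versus vehicle-treated controls following compound exposure; the mutations affect DNA damage repair.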

Measured: growth inhibition

Nc1cc(N=Nc2ccc([As](=O)(O)O)cc2)ccc1O
inactive: [1] 7.95% | [2] 13.4% | [3] -5.2% | [4] 11% | [5] 16.6% | [6] 16.9%

CC(=O)Nc1ccc([N+](=O)[O-])c(C(F)(F)F)c1
inactive: [1] -4.2% | [2] -6.4% | [3] 9.05% | [4] 13.1% | [5] -3.9% | [6] 6.05%

O=C1NC(=O)C(CCO)(c2ccccc2)C(=O)N1
inactive: [1] -21.6% | [2] -13% | [3] -4.4% | [4] -6.25% | [5] -11.7% | [6] -4.15%

Cc1cccc(OP(=O)(c2ccccc2)c2ccccc2)c1
inactive: [1] 15.7% | [2] 0.35% | [3] 22.6% | [4] -40.6% | [5] 3.55% | [6] -15.9%

O=NN1CCCS1(=O)=O
inactive: [1] 21.2% | [2] 17.9% | [3] 15.8% | [4] 14.3% | [5] 3.95% | [6] 18.8%

Cn1cnc([N+](=O)[O-])c1C(=O)O (tested in a mixture with another compound)
inactive: [1] -18.2% | [2] -3.55% | [3] -6.65% | [4] -18.4% | [5] 27.3% | [6] -1%

CCN1CCOC(CC)(c2cc(Cl)cc(Cl)c2Cl)C1 (stereo unspecified)
inactive: [1] 6.35% | [2] 20.4% | [3] 8.4% | [4] 13.2% | [5] 4.3% | [6] 20.4%

CP(=S)(c1ccccc1)P(C)(=S)c1ccccc1 (stereo unspecified)
inactive: [1] -15.4% | [2] -19.4% | [3] -17.9% | [4] 5.05% | [5] -21.2% | [6] -31%

N#CC(C#N)=C(C#N)C#N
inactive: [1] 14.1% | [2] 4.6% | [3] 1.9% | [4] -25.9% | [5] 0.05% | [6] 6.25%

Cc1nc2ccccc2c(=O)n1-c1ccccc1F
inactive: [1] -10.6% | [2] -30.2% | [3] -19.8% | [4] 4.8% | [5] -20.9% | [6] -29.8%

COC(=O)CCP(CCC(=O)OC)c1ccccc1
inactive: [1] -3.9% | [2] -11% | [3] -7.15% | [4] -10.7% | [5] -4.85% | [6] 1.1%

Cc1cc(NC(=O)CCc2ccc(N)cc2)ccc1S(=O)(=O)F
active: [1] 89.5% | [2] 94.9% | [3] 96.5% | [4] 81.8% | [5] 95% | [6] 95.2%

Cc1ccc(C)c(NP(=O)(Nc2cc(C)ccc2C)N(CCCl)CCCl)c1
inactive: [1] 30.2% | [2] -4.4% | [3] 30.2% | [4] 8.1% | [5] 9.8% | [6] -8.55%

CCC(Br)(CC)C(=O)NC(N)=O
inactive: [1] 13.1% | [2] -23.8% | [3] -13.9% | [4] -16.4% | [5] -10.8% | [6] -6.05%

O=C(O)C(O)(c1ccccc1)c1ccsc1 (stereo unspecified)
inactive: [1] 4.45% | [2] 2.15% | [3] -8.6% | [4] -28.9% | [5] 1.95% | [6] 8.8%

Nc1ccc2c(c1)Oc1ccc(N)cc1O2
inactive: [1] -22.8% | [2] 1.2% | [3] 0.7% | [4] 15.1% | [5] -6.2% | [6] 5.15%

NC(CCSCCF)C(=O)O (stereo unspecified)
inactive: [1] 36.9% | [2] 8.6% | [3] 12.8% | [4] -2.65% | [5] 24.4% | [6] 35%

Cc1ccc(C(=O)CN)cc1
inactive: [1] 10.4% | [2] 0.05% | [3] -1.35% | [4] 4% | [5] 3.45% | [6] -9.5%

CN(C)C(=S)Oc1c(S(=O)(=O)F)ccc(Cl)c1Cl
active: [1] 96.3% | [2] 88% | [3] 98% | [4] 76.5% | [5] 95.2% | [6] 98.3%

CC(=O)c1c(O)c(C)c(O)c(Cc2c(O)c3c(c(C(=O)/C=C/c4ccccc4)c2O)OC(C)(C)C=C3)c1O
inactive: [1] 23.9% | [2] 29.8% | [3] 49.1% | [4] 17.7% | [5] 39.8% | [6] 14.5%

O=C1CN2CCC1CC2
inactive: [1] 10.3% | [2] -47% | [3] -3.25% | [4] 12.6% | [5] -23.2% | [6] 10.8%
